Experimental data from the supplement of paper PMC10849652.
About 8,800 targets were measured; listed, in parts, are those with a hit and a random draw of the rest. About 0.5% of all pairs of compound and target were hits. Unmarked numbers belong to inactive results.

Key:
Experiment in all cases: log2 fold change, soluble protein after heating vs DMSO (PISA); higher = thermal stabilisation; K562 lysate, 10 uM; active = over 0.2 and 3.5 SD of the protein, either way, in both replicates (recomputed)
[1] = compound: C#Cc1cccc(Nc2ncnc3cc(OCCOC)c(OCCOC)cc23)c1 [erlotinib]
In short: (§1)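 K562 pellets were dounce-homogenised in PBS pH 7.4 with 1 mM MgCl2, and the crude extract at 1 mg/mL protein was treated with 10 μM compound for 30 min. Aliquots were heated for 3 min across 48°C-58°C, pooled, and brought to 0.5% NP-40 at 4°C; soluble protein was the supernatant after 21,000xg for 90 min. Soluble protein was quantified by TMTpro 16plex LC-MS/MS with channel sums equalised, and reported as log2 fold change in thermal stability against DMSO controls, with values from duplicates.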

[2] = compound: C/C(=N\NC(=O)C1=CC(=CC=C1)S(=O)(=O)N2CCOCC2)/C3=C(C=CC(=C3)Cl)O
In short: as §1

[3] = compound: C1=CC(=CC=C1C2=NC3=C(N2)C=C(C=C3)C(=O)N)OC4=CC=C(C=C4)Cl
In short: as §1

[4] = compound: C1=CC2=C(C=CC(=C2)/C=C\3/C(=O)NC(=NCC4=CC=CS4)S3)N=C1
In short: as §1

[5] = compound: C1=CC2=NC=CN=C2C=C1/C=C/3\C(=O)NC(=O)S3
In short: as §1

[6] = compound: C1=CC=C(C=C1)C2=NC(=C(N2)C3=CC=NC=C3)C4=CC(=C(C=C4)Cl)O
In short: as §1

[7] = compound: C1=CC=C2C(=C1)C3=NNC4=CC=CC(=C43)C2=O
In short: as §1

[8] = compound: C1CCN(C1)C(=O)NC2=CC=CC(=C2)NC3=NC=C(C(=N3)NCCC4=CN=CN4)Br
In short: as §1

[9] = compound: C1CN(CCC1(CC2=CC=C(C=C2)Cl)N)C3=NC=NC4=C3C=CN4
In short: as §1

[10] = compound: C1COCCN1CCN2C3=CC=CC=C3N=C2NC(=O)C4=CC(=CC=C4)[N+](=O)[O-] [IRAK-1-4 Inhibitor I]
In short: as §1

[11] = compound: C=CC(=O)N1CCC[C@@H](n2nc(-c3ccc(Oc4ccccc4)cc3)c3c(N)ncnc32)C1 [ibrutinib]
In short: as §1

[12] = compound: CC(=O)c1cnc2ccc(-c3cc(Cl)c(O)c(Cl)c3)nc2c1N[C@H]1CC[C@H](CN(C)C)CC1
In short: as §1

[13] = compound: CC(C)(C)Cn1c(N)nc2ccc(-c3[nH]c(C(C)(C)C)nc3-c3ccc(F)cc3)nc21 [ralimetinib]
In short: as §1

[14] = compound: CC(C)(O)CC(=O)NCCn1ccc2ncnc(Nc3ccc(Oc4cccc(C(F)(F)F)c4)c(Cl)c3)c21
In short: as §1

[15] = compound: CC(C)C1=C2N=C(C=C(N2N=C1)NCC3=CC=CC=C3)NCCCCCCN
In short: as §1

[16] = compound: CC1=C(C(CC(=O)N1)C2=CC=C(C=C2)C(F)(F)F)C(=O)NC3=C(C=C4C(=C3)C=NN4)F
In short: as §1

[17] = compound: CC1=C(C2=C(C=C1)C(=O)C3=CC=CC=C3N2CCCN)C
In short: as §1

[18] = compound: CC1=C(C=C(C=C1)NC(=O)C2=CC(=CC=C2)C(C)(C)C#N)NC3=CC4=C(C=C3)N=CN(C4=O)C
In short: as §1

[19] = compound: CC1=C(C=C(C=C1)NC(=O)C2=CC(=CC=C2)N(C)C)NC(=O)C3=CC=C(C=C3)O
In short: as §1

[20] = compound: CC1=CC=C(C=C1)SC2=C3C=C(SC3=CN=C2)C(=O)N
In short: as §1

Chain of UniProt Q99541 (Q99541 whole entry, looked up): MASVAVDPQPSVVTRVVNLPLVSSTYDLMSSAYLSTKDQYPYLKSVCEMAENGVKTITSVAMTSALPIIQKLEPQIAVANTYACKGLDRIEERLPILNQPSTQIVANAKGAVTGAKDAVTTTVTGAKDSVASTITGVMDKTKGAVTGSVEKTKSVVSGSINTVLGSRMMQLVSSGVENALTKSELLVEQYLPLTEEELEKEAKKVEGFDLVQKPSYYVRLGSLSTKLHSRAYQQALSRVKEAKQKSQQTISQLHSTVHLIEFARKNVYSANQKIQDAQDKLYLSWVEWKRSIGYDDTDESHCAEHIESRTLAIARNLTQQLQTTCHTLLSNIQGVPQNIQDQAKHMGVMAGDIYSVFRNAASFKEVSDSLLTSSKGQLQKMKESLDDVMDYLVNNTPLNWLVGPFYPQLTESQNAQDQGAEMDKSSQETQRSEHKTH
Chain of UniProt P28340 (P28340 whole entry, looked up): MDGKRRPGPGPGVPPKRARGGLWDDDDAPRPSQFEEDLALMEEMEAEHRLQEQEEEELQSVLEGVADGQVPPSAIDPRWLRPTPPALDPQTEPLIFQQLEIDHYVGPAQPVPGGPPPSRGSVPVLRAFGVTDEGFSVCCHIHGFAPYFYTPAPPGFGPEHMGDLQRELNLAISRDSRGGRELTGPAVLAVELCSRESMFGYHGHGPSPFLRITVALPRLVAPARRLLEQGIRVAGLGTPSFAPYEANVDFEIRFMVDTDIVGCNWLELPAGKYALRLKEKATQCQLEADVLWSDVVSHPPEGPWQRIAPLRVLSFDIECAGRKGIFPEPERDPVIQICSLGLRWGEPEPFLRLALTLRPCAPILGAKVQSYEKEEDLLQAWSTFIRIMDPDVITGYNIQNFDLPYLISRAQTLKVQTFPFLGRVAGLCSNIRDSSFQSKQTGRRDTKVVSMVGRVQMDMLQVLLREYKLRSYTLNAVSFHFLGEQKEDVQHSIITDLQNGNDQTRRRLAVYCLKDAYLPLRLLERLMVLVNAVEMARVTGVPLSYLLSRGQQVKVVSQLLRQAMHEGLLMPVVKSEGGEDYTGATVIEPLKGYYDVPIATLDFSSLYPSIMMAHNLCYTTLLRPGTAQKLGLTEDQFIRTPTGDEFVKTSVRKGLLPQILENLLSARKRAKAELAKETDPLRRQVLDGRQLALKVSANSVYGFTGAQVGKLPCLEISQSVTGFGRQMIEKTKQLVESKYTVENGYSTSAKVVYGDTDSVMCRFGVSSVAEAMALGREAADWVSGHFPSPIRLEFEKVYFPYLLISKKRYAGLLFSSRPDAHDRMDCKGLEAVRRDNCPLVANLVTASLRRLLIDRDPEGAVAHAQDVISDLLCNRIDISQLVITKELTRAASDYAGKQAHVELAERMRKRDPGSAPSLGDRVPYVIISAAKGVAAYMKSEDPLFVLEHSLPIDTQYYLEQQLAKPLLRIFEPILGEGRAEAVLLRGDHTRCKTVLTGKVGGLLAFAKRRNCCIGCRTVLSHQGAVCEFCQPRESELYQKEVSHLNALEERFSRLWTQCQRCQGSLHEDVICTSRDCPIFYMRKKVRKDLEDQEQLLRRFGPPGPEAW
Chain of UniProt P07737 (P07737 whole entry, looked up): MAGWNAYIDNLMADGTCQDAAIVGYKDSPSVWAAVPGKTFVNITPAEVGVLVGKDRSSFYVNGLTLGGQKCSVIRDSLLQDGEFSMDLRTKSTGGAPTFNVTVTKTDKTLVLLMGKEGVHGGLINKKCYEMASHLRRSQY
Chain of UniProt Q5JRX3 (Q5JRX3 whole entry, looked up): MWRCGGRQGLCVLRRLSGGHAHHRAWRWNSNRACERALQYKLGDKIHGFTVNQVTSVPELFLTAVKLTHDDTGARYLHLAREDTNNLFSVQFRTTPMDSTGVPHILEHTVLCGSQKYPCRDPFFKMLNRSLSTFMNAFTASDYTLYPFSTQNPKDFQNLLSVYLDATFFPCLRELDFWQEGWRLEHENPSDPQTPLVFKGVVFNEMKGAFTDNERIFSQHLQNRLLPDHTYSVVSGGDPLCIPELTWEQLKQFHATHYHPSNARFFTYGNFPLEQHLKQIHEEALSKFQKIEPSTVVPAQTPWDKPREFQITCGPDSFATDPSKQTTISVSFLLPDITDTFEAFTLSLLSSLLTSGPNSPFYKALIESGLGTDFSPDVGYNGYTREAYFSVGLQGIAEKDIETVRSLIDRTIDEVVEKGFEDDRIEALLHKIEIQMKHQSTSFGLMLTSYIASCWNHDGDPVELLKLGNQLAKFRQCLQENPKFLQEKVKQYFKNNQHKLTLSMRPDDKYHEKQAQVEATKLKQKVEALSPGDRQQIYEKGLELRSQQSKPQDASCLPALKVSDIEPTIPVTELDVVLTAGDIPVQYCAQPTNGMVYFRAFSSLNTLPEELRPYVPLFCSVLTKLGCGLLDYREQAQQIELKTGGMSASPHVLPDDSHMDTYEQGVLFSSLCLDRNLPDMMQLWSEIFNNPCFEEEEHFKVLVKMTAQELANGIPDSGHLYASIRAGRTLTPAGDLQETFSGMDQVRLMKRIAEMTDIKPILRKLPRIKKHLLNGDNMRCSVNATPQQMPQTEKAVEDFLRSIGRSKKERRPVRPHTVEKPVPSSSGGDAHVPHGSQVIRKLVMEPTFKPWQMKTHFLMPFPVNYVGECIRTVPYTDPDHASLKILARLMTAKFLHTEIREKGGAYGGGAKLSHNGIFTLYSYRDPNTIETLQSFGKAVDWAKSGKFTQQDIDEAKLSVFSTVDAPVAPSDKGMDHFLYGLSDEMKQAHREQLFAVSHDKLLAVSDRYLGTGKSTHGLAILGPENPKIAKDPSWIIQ
Chain of UniProt O00264 (O00264 whole entry, looked up): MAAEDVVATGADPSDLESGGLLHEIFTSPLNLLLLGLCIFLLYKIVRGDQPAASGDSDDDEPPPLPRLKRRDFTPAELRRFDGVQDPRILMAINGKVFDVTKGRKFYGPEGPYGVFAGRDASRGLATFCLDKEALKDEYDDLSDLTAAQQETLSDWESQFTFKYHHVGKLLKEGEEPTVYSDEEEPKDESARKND
Chain of UniProt O60825 (O60825 whole entry, looked up): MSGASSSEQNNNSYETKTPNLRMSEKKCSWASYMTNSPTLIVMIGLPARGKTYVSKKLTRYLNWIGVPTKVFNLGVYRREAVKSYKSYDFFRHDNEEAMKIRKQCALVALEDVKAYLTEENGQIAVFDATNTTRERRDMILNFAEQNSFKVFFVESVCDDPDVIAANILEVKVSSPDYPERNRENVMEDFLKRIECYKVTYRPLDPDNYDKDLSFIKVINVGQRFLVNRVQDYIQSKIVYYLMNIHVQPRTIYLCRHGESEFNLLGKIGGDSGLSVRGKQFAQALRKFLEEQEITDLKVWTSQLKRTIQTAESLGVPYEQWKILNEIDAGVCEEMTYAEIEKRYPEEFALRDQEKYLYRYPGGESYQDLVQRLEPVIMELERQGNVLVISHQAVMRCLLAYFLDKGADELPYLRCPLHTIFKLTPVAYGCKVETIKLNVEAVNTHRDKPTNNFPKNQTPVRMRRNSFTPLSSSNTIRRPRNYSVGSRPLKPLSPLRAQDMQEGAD
Chain of UniProt P18031 (P18031 whole entry, looked up): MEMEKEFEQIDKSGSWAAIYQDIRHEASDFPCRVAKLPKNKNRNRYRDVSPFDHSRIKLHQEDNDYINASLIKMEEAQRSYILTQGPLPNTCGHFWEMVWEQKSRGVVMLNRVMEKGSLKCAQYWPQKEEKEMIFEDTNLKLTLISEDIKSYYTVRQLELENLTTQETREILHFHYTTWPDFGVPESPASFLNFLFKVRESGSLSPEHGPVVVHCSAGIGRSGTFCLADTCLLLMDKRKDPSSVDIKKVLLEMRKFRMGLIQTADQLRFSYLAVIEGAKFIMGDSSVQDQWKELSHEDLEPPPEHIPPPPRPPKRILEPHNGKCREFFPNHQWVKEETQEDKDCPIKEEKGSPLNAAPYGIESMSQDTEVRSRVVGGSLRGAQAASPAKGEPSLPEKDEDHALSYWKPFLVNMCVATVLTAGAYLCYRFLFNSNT
Chain of UniProt Q14289 (Q14289 whole entry, looked up): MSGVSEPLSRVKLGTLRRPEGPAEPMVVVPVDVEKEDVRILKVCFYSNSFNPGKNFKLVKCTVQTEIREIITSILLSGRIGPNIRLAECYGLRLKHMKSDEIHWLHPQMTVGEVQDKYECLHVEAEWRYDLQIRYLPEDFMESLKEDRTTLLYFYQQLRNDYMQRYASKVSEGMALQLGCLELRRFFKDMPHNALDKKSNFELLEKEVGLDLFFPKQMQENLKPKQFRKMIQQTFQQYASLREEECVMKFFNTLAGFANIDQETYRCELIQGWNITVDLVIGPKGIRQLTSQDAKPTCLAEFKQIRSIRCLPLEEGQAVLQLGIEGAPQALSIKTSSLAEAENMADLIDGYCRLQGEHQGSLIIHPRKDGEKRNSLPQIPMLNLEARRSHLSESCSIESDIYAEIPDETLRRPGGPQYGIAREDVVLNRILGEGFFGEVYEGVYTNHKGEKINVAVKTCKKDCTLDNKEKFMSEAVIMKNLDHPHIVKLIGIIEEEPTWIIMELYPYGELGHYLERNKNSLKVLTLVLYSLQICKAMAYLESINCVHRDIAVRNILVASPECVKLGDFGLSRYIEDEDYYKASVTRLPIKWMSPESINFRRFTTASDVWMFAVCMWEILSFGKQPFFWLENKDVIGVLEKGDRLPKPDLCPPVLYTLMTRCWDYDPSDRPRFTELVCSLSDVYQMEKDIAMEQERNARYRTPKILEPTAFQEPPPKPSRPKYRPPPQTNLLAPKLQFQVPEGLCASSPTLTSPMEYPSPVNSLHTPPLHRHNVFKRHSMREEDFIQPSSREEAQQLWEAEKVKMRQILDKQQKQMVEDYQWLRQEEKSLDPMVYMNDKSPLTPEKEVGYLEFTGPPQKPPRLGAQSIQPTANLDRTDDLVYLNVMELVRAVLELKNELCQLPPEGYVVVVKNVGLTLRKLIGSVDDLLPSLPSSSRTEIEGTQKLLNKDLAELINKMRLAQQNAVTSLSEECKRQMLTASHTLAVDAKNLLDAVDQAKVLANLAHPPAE

Row | Target | log2 fold change [1] | log2 fold change [2] | log2 fold change [3] | log2 fold change [4] | log2 fold change [5] | log2 fold change [6] | log2 fold change [7] | log2 fold change [8] | log2 fold change [9] | log2 fold change [10] | log2 fold change [11] | log2 fold change [12] | log2 fold change [13] | log2 fold change [14] | log2 fold change [15] | log2 fold change [16] | log2 fold change [17] | log2 fold change [18] | log2 fold change [19] | log2 fold change [20]
1 | PFN1 (UniProt P07737) | -0.022 | -0.017 | 0.01 | 0.019 | -0.007 | -0.006 | 0.015 | -0.002 | 0.01 | -0.007 | -0.018 | -0.007 | 0.009 | 0.013 | -0.022 | -0.017 | 0.009 | 0.007 | 0 | 0.002
2 | POLR2B (UniProt P30876) | 0.031 | 0.019 | -0.014 | 0.012 | -0.016 | -0.008 | -0.024 | 0.002 | -0.004 | -0.007 | -0.011 | -0.017 | 0.025 | -0.018 | 0.005 | 0.029 | -0.031 | -0.014 | 0.028 | 0.032
3 | PITRM1 isoform 2 (UniProt Q5JRX3) | -0.035 | 0.011 | 0.077 | 0.04 | -0.037 | -0.025 | 0.009 | 0.016 | 0.024 | -0.015 | 0.007 | -0.004 | 0.134 | -0.009 | -0.019 | 0.001 | -0.021 | -0.001 | -0.005 | 0.012
4 | PLIN2 (UniProt Q99541) | 0.013 | 0.024 | -0.093 | 0.004 | 0.028 | -0.015 | -0.045 | 0.021 | -0.042 | 0 | 0.015 | 0.031 | -0.014 | -0.022 | -0.001 | 0.069 | -0.007 | 0.016 | 0.025 | 0
5 | QKI (UniProt Q96PU8) | -0.023 | -0.018 | -0.001 | -0.005 | 0.012 | -0.029 | 0.012 | 0.005 | -0.034 | 0.027 | -0.022 | -0.012 | -0.023 | -0.027 | 0.029 | 0.065 | 0.069 | -0.094 | 0.009 | -0.023
6 | PYCR2 (UniProt Q96C36) | -0.013 | 0.014 | 0.011 | -0.005 | -0.013 | 0.003 | -0.04 | 0.007 | 0.01 | 0.031 | 0.012 | 0.002 | -0.007 | -0.032 | -0.007 | -0.026 | 0.001 | 0.013 | -0.017 | -0.016
7 | PTK2B (UniProt Q14289) | 0.024 | -0.012 | 0.001 | -0.012 | -0.053 | 0.027 | 0.066 | 0.067 | -0.068 | 0.077 | 0.014 | 0.073 | -0.04 | -0.072 | -0.005 | -0.039 | -0.001 | -0.049 | 0.013 | -0.022
8 | PRKACA (UniProt P17612) | -0.033 | -0.056 | 0.049 | 0.016 | -0.015 | -0.015 | 0.034 | 0.234 | 0.34 | 0.015 | 0.021 | 0.767 (active) | 0.029 | -0.106 | -0.045 | 0.059 | -0.046 | -0.118 | -0.008 | -0.057
9 | PGRMC1 (UniProt O00264) | -0.032 | -0.378 | 0.025 | -0.029 | 0.003 | 0.018 | -0.004 | 0.008 | 0.013 | -0.005 | 0.057 | 0.013 | 0.008 | -0.01 | -0.035 | 0.004 | 0.022 | -0.066 | -0.007 | -0.005
10 | PDS5A (UniProt Q29RF7) | 0.043 | -0.015 | -0.029 | 0.052 | 0.032 | 0.012 | -0.038 | -0.005 | 0.001 | -0.015 | 0 | 0.013 | 0.008 | -0.017 | -0.029 | 0.023 | -0.038 | 0.017 | 0.031 | 0.039
11 | POLD1 (UniProt P28340) | 0.016 | -0.05 | 0.013 | 0.008 | -0.008 | 0.015 | -0.029 | -0.006 | 0.007 | -0.01 | -0.003 | 0.014 | 0.035 | 0.018 | 0 | 0.005 | -0.012 | 0.005 | 0.02 | -0.032
12 | PLA2G4B isoform 6 (UniProt P0C869) | 0.099 | 0.064 | 0.048 | -0.099 | 0.023 | 0.062 | -0.021 | -0.011 | 0.026 | 0.065 | -0.029 | -0.046 | -0.17 | -0.15 | 0 | -0.047 | -0.149 | 0.34 | -0.005 | -0.052
13 | PTPN1 (UniProt P18031) | -0.007 | 0.065 | -0.015 | 0.025 | -0.011 | -0.005 | -0.019 | 0.027 | -0.017 | 0.024 | -0.003 | -0.024 | 0.018 | 0.024 | 0.006 | -0.005 | -0.002 | 0.006 | 0.049 | 0.016
14 | POLR3E (UniProt Q9NVU0) | 0.003 | 0.003 | -0.007 | 0.017 | 0.005 | 0.006 | -0.001 | -0.03 | -0.007 | -0.016 | 0.02 | 0.018 | 0.043 | -0.006 | 0.029 | 0.025 | -0.021 | -0.004 | 0.003 | 0.007
15 | PTK2 (UniProt Q05397) | -0.018 | -0.009 | 0.045 | -0.031 | -0.045 | -0.02 | 0.271 | 0.32 | -0.045 | 0.22 | 0.085 | 0.188 | -0.002 | 0.044 | -0.015 | -0.024 | 0.011 | -0.054 | -0.007 | -0.128
16 | PFKFB2 (UniProt O60825) | -0.007 | -0.012 | 0.03 | -0.004 | 0.005 | -0.02 | 0.02 | -0.004 | 0.002 | -0.001 | -0.007 | -0.014 | 0.035 | -0.017 | -0.016 | 0.006 | -0.001 | -0.013 | -0.011 | -0.001
